For 13 sequences, binding signal results are on record in PMC11006913.

Test in all cases: PBM; 200 nM protein, PBS
Conditions in all cases: dsDNA, one strand shown

Assay [1] addresses HESX1 (Homo sapiens, UniProt Q9UBX0 95-180, R165K).
In assay [2] the target is HESX1 (Homo sapiens, UniProt Q9UBX0 95-180).
The target in assay [3] is HESX1 (Homo sapiens, UniProt Q9UBX0 95-180, P111T).
Assay [4] deals with ALX4 (Homo sapiens, UniProt Q9H161 200-286).
Assay [5] concerns the target PRRX1 (Homo sapiens, UniProt P54821 80-166, F113S).
Assay [6] addresses ALX4 (Homo sapiens, UniProt Q9H161 200-286, Q225E).
The target of assay [7] is MSX2 (Homo sapiens, UniProt P35548 130-214, R199I).
Chain of MSX2 (Homo sapiens, UniProt P35548 130-214, R199I) (P35548 130-214 R199I): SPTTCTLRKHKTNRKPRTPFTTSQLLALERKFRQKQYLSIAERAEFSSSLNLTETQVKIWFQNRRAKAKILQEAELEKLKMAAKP
Assay [8] concerns the target ALX1 (Homo sapiens, UniProt Q15699 118-204, L144V).
In assay [9] the target is SHOX (Homo sapiens, UniProt O15266 103-189, R173C).
Chain of SHOX (O15266 103-189 R173C): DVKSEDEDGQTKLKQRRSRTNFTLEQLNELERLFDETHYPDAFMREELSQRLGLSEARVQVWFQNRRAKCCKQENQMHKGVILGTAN
For assay [10], the target named is ALX1 (Homo sapiens, UniProt Q15699 118-204, L144R).
Chain of ALX1 (Homo sapiens, UniProt Q15699 118-204, L144R) (Q15699 118-204 L144R): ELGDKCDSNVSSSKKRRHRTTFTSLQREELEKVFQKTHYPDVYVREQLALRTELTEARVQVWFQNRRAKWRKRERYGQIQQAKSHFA
In assay [11] the target is HESX1 (Homo sapiens, UniProt Q9UBX0 95-180, R109Q).
Chain of HESX1 (Homo sapiens, UniProt Q9UBX0 95-180, R109Q) (Q9UBX0 95-180 R109Q): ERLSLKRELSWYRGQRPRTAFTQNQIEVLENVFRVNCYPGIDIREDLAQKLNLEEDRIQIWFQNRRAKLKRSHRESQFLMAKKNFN
Assay [12] deals with PROP1 (Homo sapiens, UniProt O75360 56-141, R99H).
Chain of PROP1 (Homo sapiens, UniProt O75360 56-141, R99H) (O75360 56-141 R99H): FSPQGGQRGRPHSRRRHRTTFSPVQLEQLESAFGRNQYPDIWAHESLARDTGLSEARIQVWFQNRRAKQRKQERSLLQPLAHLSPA
Assay [13] addresses ALX3 (Homo sapiens, UniProt O95076 139-225, L168Q).
For assay [14], the target named is MSX2 (Homo sapiens, UniProt P35548 130-214, F161Y).
Chain of MSX2 (Homo sapiens, UniProt P35548 130-214, F161Y) (P35548 130-214 F161Y): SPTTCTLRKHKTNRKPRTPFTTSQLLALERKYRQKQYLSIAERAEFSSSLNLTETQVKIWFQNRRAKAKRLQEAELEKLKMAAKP
Assay [15] has as its target HESX1 (Homo sapiens, UniProt Q9UBX0 95-180, F115L).
The target in assay [16] is ALX1 (Homo sapiens, UniProt Q15699 118-204).
Chain of ALX1 (Homo sapiens, UniProt Q15699 118-204) (Q15699 118-204): as the sequence (Q15699 118-204 L144R) above, with R27L counted along it
For assay [17], the target named is PRRX1 (Homo sapiens, UniProt P54821 80-166).
Chain of PRRX1 (Homo sapiens, UniProt P54821 80-166) (P54821 80-166): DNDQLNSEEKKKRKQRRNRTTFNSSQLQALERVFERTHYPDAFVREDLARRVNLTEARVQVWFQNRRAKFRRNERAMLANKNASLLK
The target in assay [18] is PROP1 (Homo sapiens, UniProt O75360 56-141).
Chain of PROP1 (Homo sapiens, UniProt O75360 56-141) (O75360 56-141): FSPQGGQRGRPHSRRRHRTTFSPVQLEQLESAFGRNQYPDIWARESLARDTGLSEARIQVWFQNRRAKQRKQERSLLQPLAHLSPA
In assay [19] the target is PROP1 (Homo sapiens, UniProt O75360 56-141, F88S).
Chain of PROP1 (Homo sapiens, UniProt O75360 56-141, F88S) (O75360 56-141 F88S): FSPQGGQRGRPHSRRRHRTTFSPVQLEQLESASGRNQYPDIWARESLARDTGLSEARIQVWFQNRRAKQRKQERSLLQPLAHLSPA

Chain of HESX1 (Homo sapiens, UniProt Q9UBX0 95-180, P111T) (Q9UBX0 95-180 P111T): as the sequence (Q9UBX0 95-180 R109Q) above, with Q15R, P17T counted along it
Chain of HESX1 (Homo sapiens, UniProt Q9UBX0 95-180) (Q9UBX0 95-180): as the sequence (Q9UBX0 95-180 R109Q) above, with Q15R counted along it
Chain of HESX1 (Homo sapiens, UniProt Q9UBX0 95-180, R165K) (Q9UBX0 95-180 R165K): as the sequence (Q9UBX0 95-180 R109Q) above, with Q15R, R71K counted along it
Chain of HESX1 (Homo sapiens, UniProt Q9UBX0 95-180, F115L) (Q9UBX0 95-180 F115L): as the sequence (Q9UBX0 95-180 R109Q) above, with Q15R, F21L counted along it
Chain of PRRX1 (Homo sapiens, UniProt P54821 80-166, F113S) (P54821 80-166 F113S): as the sequence (P54821 80-166) above, with F34S counted along it
Chain of ALX4 (Homo sapiens, UniProt Q9H161 200-286) (Q9H161 200-286): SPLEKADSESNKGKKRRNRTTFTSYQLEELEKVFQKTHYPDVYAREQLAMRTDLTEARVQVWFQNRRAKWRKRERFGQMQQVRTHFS
Chain of ALX1 (Homo sapiens, UniProt Q15699 118-204, L144V) (Q15699 118-204 L144V): as the sequence (Q15699 118-204 L144R) above, with R27V counted along it
Chain of ALX4 (Homo sapiens, UniProt Q9H161 200-286, Q225E) (Q9H161 200-286 Q225E): as the sequence (Q9H161 200-286) above, with Q26E counted along it
Chain of ALX3 (O95076 139-225 L168Q): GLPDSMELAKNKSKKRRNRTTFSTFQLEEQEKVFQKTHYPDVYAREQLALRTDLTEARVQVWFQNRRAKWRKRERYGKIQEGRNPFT

Consider TAAATTCA, for which the binding signal in [1] is 7.34 upbm affinity estimate (log intensity, higher = more binding, comparable within an allelic series); in assay [2], 7.46 upbm affinity estimate (log intensity, higher = more binding, comparable within an allelic series).

Regarding AAATATTA, the binding signal in [1] was 8.45 upbm affinity estimate (log intensity, higher = more binding, comparable within an allelic series); in assay [2] it was 8.54 upbm affinity estimate (log intensity, higher = more binding, comparable within an allelic series).

ACCAAATA: the binding signal is 7.74 upbm affinity estimate (log intensity, higher = more binding, comparable within an allelic series) in [1]; 7.83 upbm affinity estimate (log intensity, higher = more binding, comparable within an allelic series) in [2]; 7.46 upbm affinity estimate (log intensity, higher = more binding, comparable within an allelic series) in assay [3].

For AATTATCG, the binding signal in assay [1] was 11.5 upbm affinity estimate (log intensity, higher = more binding, comparable within an allelic series); in [4] it was 13.7 upbm affinity estimate (log intensity, higher = more binding, comparable within an allelic series); in [5] it was 11 upbm affinity estimate (log intensity, higher = more binding, comparable within an allelic series); in assay [6], 12.7 upbm affinity estimate (log intensity, higher = more binding, comparable within an allelic series); in assay [2] it was 11.6 upbm affinity estimate (log intensity, higher = more binding, comparable within an allelic series); in assay [7], 12.3 upbm affinity estimate (log intensity, higher = more binding, comparable within an allelic series). The binding signal was 11.5 upbm affinity estimate (log intensity, higher = more binding, comparable within an allelic series) in assay [8]; 9.18 upbm affinity estimate (log intensity, higher = more binding, comparable within an allelic series) in [9]; 11.1 upbm affinity estimate (log intensity, higher = more binding, comparable within an allelic series) in assay [10]; 8.48 upbm affinity estimate (log intensity, higher = more binding, comparable within an allelic series) in [11]; 10.8 upbm affinity estimate (log intensity, higher = more binding, comparable within an allelic series) in assay [12]; 10.3 upbm affinity estimate (log intensity, higher = more binding, comparable within an allelic series) in [13]. For the same sequence, the binding signal in assay [3] was 10.2 upbm affinity estimate (log intensity, higher = more binding, comparable within an allelic series); in assay [14], 13 upbm affinity estimate (log intensity, higher = more binding, comparable within an allelic series); in assay [15], 7.49 upbm affinity estimate (log intensity, higher = more binding, comparable within an allelic series); in [16], 12 upbm affinity estimate (log intensity, higher = more binding, comparable within an allelic series); in assay [17], 13.2 upbm affinity estimate (log intensity, higher = more binding, comparable within an allelic series).

On to ATTATAGC, for which the binding signal in [1] was 8.55 upbm affinity estimate (log intensity, higher = more binding, comparable within an allelic series); in assay [2] it was 8.71 upbm affinity estimate (log intensity, higher = more binding, comparable within an allelic series).

For AATGTAAG, the binding signal in assay [1] is 7.66 upbm affinity estimate (log intensity, higher = more binding, comparable within an allelic series); in assay [2], 7.68 upbm affinity estimate (log intensity, higher = more binding, comparable within an allelic series).

For the sequence AGAGGACC, the binding signal in assay [1] is 6.6 upbm affinity estimate (log intensity, higher = more binding, comparable within an allelic series); in [2] it was 6.46 upbm affinity estimate (log intensity, higher = more binding, comparable within an allelic series); in assay [11], 6.58 upbm affinity estimate (log intensity, higher = more binding, comparable within an allelic series); in [3], 6.41 upbm affinity estimate (log intensity, higher = more binding, comparable within an allelic series); in assay [15], 6.55 upbm affinity estimate (log intensity, higher = more binding, comparable within an allelic series).

In the case of ATGTTAAT, the binding signal is 8.98 upbm affinity estimate (log intensity, higher = more binding, comparable within an allelic series) in assay [1] and 9.41 upbm affinity estimate (log intensity, higher = more binding, comparable within an allelic series) in assay [2].

Take TAGCTTAA: the binding signal in assay [1] was 7.4 upbm affinity estimate (log intensity, higher = more binding, comparable within an allelic series); in assay [2] it was 7.51 upbm affinity estimate (log intensity, higher = more binding, comparable within an allelic series).

In the case of CAGGCCGG, the binding signal was 6.44 upbm affinity estimate (log intensity, higher = more binding, comparable within an allelic series) in [1]; 6.33 upbm affinity estimate (log intensity, higher = more binding, comparable within an allelic series) in [2]; 6.48 upbm affinity estimate (log intensity, higher = more binding, comparable within an allelic series) in assay [11]; 6.33 upbm affinity estimate (log intensity, higher = more binding, comparable within an allelic series) in assay [3]; 6.4 upbm affinity estimate (log intensity, higher = more binding, comparable within an allelic series) in assay [15].

On to GAGCAGCC, for which the binding signal in assay [1] is 6.52 upbm affinity estimate (log intensity, higher = more binding, comparable within an allelic series); in assay [4], 8.07 upbm affinity estimate (log intensity, higher = more binding, comparable within an allelic series); in assay [6] it was 8.24 upbm affinity estimate (log intensity, higher = more binding, comparable within an allelic series); in assay [2], 6.51 upbm affinity estimate (log intensity, higher = more binding, comparable within an allelic series); in [11], 6.47 upbm affinity estimate (log intensity, higher = more binding, comparable within an allelic series); in assay [3], 6.43 upbm affinity estimate (log intensity, higher = more binding, comparable within an allelic series). Besides, in assay [15], the binding signal was 6.53 upbm affinity estimate (log intensity, higher = more binding, comparable within an allelic series).

For the sequence CGGCTAGC, the binding signal is 6.5 upbm affinity estimate (log intensity, higher = more binding, comparable within an allelic series) in [1]; 9.18 upbm affinity estimate (log intensity, higher = more binding, comparable within an allelic series) in assay [5]; 6.49 upbm affinity estimate (log intensity, higher = more binding, comparable within an allelic series) in [2]; 6.39 upbm affinity estimate (log intensity, higher = more binding, comparable within an allelic series) in assay [11]; 6.54 upbm affinity estimate (log intensity, higher = more binding, comparable within an allelic series) in [3]; 6.45 upbm affinity estimate (log intensity, higher = more binding, comparable within an allelic series) in assay [15]. The binding signal in [17] is 9.46 upbm affinity estimate (log intensity, higher = more binding, comparable within an allelic series).

For AATTATCA, the binding signal was 11.4 upbm affinity estimate (log intensity, higher = more binding, comparable within an allelic series) in assay [1]; 11.2 upbm affinity estimate (log intensity, higher = more binding, comparable within an allelic series) in assay [5]; 11.5 upbm affinity estimate (log intensity, higher = more binding, comparable within an allelic series) in [2]; 12.3 upbm affinity estimate (log intensity, higher = more binding, comparable within an allelic series) in assay [7]; 11.3 upbm affinity estimate (log intensity, higher = more binding, comparable within an allelic series) in assay [8]; 11.1 upbm affinity estimate (log intensity, higher = more binding, comparable within an allelic series) in [10]. Further, the binding signal is 11 upbm affinity estimate (log intensity, higher = more binding, comparable within an allelic series) in assay [18]; 8.56 upbm affinity estimate (log intensity, higher = more binding, comparable within an allelic series) in [11]; 10.6 upbm affinity estimate (log intensity, higher = more binding, comparable within an allelic series) in assay [12]; 10.1 upbm affinity estimate (log intensity, higher = more binding, comparable within an allelic series) in assay [3]; 7.71 upbm affinity estimate (log intensity, higher = more binding, comparable within an allelic series) in assay [19]; 13 upbm affinity estimate (log intensity, higher = more binding, comparable within an allelic series) in assay [14]. Besides, the binding signal in [15] was 7.79 upbm affinity estimate (log intensity, higher = more binding, comparable within an allelic series); in assay [16], 12 upbm affinity estimate (log intensity, higher = more binding, comparable within an allelic series); in assay [17] it was 13.3 upbm affinity estimate (log intensity, higher = more binding, comparable within an allelic series).
